Reference: the supplement of paper PMC10849652
Of roughly 7,900 targets only a part is listed; those with a hit were picked by preference. About 0.6% of all pairs of compound and target were hits. Unmarked numbers belong to inactive results.

What was measured:
Test in all cases: log2 fold change, soluble protein after heating vs DMSO (PISA); higher = thermal stabilisation; K562 cells, 10 uM, 30 min; active = over 0.2 and 3.5 SD of the protein, either way, in both replicates (recomputed)
[1] = compound: COC1=CC=C(C=C1)CN2C=CC3=C2C=C(C=C3)C(=O)NO
Method in brief: (§1)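 K562 cells at 2×10^6 cells/mL were exposed to 10 μM compound for 30 min, then aliquots were heated for 3 min across 48°C-58°C, pooled, and extracted in PBS containing 0.5% NP-40 at 4°C. The supernatant after 21,000xg for 90 min was taken as soluble protein and measured by TMTpro 16plex LC-MS/MS with channel sums equalised. Thermal stability is reported relative to control samples, with values from duplicates. Fold changes are given on a log2 scale.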

filanesib = compound: CON(C)C(=O)N1N=C(c2cc(F)ccc2F)S[C@@]1(CCCN)c1ccccc1 [filanesib]
Method in brief: as §1

zotarolimus = compound: CO[C@H]1C[C@@H]2CC[C@@H](C)[C@@](O)(O2)C(=O)C(=O)N2CCCC[C@H]2C(=O)O[C@H]([C@H](C)C[C@@H]2CC[C@H](n3cnnn3)[C@H](OC)C2)CC(=O)[C@H](C)/C=C(\C)[C@@H](O)[C@@H](OC)C(=O)[C@H](C)C[C@H](C)/C=C/C=C/C=C/1C [zotarolimus]
Method in brief: as §1

idasanutlin = compound: COc1cc(C(=O)O)ccc1NC(=O)[C@@H]1N[C@@H](CC(C)(C)C)[C@](C#N)(c2ccc(Cl)cc2F)[C@H]1c1cccc(Cl)c1F [idasanutlin]
Method in brief: as §1

alisertib = compound: COc1cc(Nc2ncc3c(n2)-c2ccc(Cl)cc2C(c2c(F)cccc2OC)=NC3)ccc1C(=O)O [alisertib]
Method in brief: as §1

[2] = compound: COc1cc2nc(-c3cc(F)ccc3O)nc(N[C@@H]3CNC[C@H]3C(C)(C)O)c2cc1OC
Method in brief: as §1

gefitinib = compound: COc1cc2ncnc(Nc3ccc(F)c(Cl)c3)c2cc1OCCCN1CCOCC1 [gefitinib]
Method in brief: as §1

[3] = compound: COc1cccc2cc(-c3nc([C@H]4CC[C@H](C(=O)O)CC4)n4ncnc(N)c34)[nH]c12
Method in brief: as §1

lapatinib = compound: CS(=O)(=O)CCNCc1ccc(-c2ccc3ncnc(Nc4ccc(OCc5cccc(F)c5)c(Cl)c4)c3c2)o1 [lapatinib]
Method in brief: as §1

pictilisib = compound: CS(=O)(=O)N1CCN(Cc2cc3nc(-c4cccc5[nH]ncc45)nc(N4CCOCC4)c3s2)CC1 [pictilisib]
Method in brief: as §1

[4] = compound: CS(=O)(=O)c1ccc(-c2cnc(N)c(C(=O)Nc3ccccc3)n2)cc1
Method in brief: as §1

crizotinib = compound: C[C@@H](Oc1cc(-c2cnn(C3CCNCC3)c2)cnc1N)c1c(Cl)ccc(F)c1Cl [crizotinib]
Method in brief: as §1

[5] = compound: C[C@@H]1COCCN1C2=NC(=NC(=C2)C3(CC3)S(=O)(=O)C)C4=C5C=CNC5=CC=C4
Method in brief: as §1

[6] = compound: C[C@H](C1=CC=C(C=C1)C(=O)NC2=C3C=CNC3=NC=C2)N
Method in brief: as §1

duvelisib = compound: C[C@H](Nc1ncnc2nc[nH]c12)c1cc2cccc(Cl)c2c(=O)n1-c1ccccc1 [duvelisib]
Method in brief: as §1

gandotinib = compound: Cc1cc(Nc2cc(CN3CCOCC3)c3nc(C)c(Cc4ccc(Cl)cc4F)n3n2)n[nH]1 [gandotinib]
Method in brief: as §1

tozasertib = compound: Cc1cc(Nc2cc(N3CCN(C)CC3)nc(Sc3ccc(NC(=O)C4CC4)cc3)n2)n[nH]1 [tozasertib]
Method in brief: as §1

[7] = compound: Cc1cc(SCc2sc(-c3ccc(C(F)(F)F)cc3)nc2C)ccc1OCC(=O)O
Method in brief: as §1

doramapimod = compound: Cc1ccc(-n2nc(C(C)(C)C)cc2NC(=O)Nc2ccc(OCCN3CCOCC3)c3ccccc23)cc1 [doramapimod]
Method in brief: as §1

ispinesib = compound: Cc1ccc(C(=O)N(CCCN)[C@@H](c2nc3cc(Cl)ccc3c(=O)n2Cc2ccccc2)C(C)C)cc1 [ispinesib]
Method in brief: as §1

Chain of UniProt P22830 (P22830 whole entry, looked up): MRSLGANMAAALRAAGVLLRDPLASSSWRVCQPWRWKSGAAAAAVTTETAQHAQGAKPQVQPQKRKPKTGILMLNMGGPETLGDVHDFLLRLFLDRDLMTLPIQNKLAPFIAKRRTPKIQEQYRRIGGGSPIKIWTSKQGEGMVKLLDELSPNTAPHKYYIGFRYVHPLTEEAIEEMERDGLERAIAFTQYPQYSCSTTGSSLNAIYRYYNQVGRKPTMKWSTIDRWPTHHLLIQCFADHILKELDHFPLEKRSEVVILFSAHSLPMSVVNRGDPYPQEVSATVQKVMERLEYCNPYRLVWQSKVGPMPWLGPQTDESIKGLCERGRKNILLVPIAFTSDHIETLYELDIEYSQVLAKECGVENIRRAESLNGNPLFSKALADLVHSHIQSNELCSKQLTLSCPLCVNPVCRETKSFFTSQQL
Chain of UniProt Q49A26 (Q49A26 whole entry, looked up): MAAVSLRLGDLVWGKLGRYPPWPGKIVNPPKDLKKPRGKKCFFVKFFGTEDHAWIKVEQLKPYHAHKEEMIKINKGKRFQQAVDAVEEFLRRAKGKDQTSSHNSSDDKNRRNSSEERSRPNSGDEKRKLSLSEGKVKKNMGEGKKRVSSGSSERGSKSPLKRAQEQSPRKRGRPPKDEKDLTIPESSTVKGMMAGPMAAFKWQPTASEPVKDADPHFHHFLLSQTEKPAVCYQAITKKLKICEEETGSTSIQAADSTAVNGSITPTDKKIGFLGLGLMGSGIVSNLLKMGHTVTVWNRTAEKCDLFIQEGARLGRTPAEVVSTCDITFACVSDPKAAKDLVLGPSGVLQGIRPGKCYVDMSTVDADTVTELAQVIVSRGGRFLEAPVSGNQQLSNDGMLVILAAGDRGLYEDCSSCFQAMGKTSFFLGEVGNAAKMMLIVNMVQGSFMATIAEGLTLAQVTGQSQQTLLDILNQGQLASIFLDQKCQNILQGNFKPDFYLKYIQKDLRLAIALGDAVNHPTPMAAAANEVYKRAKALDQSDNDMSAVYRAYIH
Chain of UniProt P15586 (P15586 whole entry, looked up): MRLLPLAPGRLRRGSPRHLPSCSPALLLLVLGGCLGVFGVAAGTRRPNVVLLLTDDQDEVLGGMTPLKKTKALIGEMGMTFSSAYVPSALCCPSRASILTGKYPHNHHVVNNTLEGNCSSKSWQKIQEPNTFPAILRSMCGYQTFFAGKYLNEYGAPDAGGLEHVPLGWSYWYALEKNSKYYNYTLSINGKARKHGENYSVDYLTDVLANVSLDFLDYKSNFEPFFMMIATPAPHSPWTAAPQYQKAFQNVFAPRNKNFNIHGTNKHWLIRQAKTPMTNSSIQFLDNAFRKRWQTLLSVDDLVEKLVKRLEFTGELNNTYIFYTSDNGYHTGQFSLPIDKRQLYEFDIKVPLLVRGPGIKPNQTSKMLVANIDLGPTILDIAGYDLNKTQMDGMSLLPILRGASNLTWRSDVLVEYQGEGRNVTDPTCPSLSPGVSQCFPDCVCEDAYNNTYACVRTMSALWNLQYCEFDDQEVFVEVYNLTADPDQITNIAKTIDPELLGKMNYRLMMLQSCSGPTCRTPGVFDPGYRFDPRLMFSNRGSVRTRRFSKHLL
Chain of UniProt P46976 (P46976 whole entry, looked up): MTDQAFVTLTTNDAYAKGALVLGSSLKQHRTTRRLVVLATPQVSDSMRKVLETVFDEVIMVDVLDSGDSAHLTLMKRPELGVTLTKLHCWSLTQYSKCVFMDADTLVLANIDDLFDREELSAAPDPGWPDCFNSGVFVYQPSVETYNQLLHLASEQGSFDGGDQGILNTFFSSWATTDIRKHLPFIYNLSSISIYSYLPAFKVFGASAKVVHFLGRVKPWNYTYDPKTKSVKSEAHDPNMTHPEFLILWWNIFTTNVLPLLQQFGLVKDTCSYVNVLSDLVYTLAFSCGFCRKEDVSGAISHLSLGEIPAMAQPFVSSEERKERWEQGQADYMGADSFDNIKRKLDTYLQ
Chain of UniProt Q9NP66 (Q9NP66 whole entry, looked up): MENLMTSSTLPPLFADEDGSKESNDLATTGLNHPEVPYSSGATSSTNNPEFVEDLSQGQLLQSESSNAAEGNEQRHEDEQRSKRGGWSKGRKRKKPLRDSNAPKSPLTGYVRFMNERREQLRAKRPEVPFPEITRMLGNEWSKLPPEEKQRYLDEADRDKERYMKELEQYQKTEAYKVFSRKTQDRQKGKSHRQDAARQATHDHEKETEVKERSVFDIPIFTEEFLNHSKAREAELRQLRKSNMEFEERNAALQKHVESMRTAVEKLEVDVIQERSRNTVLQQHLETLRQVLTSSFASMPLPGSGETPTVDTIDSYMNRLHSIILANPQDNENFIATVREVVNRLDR
Chain of UniProt Q8NCW6 (Q8NCW6 whole entry, looked up): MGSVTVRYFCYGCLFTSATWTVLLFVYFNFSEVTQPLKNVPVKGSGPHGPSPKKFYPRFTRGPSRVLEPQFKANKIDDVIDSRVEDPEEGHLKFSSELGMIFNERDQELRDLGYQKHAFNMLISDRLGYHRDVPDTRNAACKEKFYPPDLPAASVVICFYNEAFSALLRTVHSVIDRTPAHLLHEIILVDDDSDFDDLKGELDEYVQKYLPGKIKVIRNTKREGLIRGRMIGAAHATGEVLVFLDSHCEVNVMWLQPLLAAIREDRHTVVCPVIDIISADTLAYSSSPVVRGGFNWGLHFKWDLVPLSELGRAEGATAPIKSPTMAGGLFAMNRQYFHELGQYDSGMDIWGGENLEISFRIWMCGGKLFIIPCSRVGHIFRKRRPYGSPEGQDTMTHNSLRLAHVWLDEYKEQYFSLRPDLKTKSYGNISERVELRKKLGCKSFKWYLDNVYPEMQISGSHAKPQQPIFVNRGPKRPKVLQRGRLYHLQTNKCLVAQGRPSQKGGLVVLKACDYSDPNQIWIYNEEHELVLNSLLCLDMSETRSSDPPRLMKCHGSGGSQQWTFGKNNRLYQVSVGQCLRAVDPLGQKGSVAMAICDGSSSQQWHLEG
Chain of UniProt Q7Z4H3 (Q7Z4H3 whole entry, looked up): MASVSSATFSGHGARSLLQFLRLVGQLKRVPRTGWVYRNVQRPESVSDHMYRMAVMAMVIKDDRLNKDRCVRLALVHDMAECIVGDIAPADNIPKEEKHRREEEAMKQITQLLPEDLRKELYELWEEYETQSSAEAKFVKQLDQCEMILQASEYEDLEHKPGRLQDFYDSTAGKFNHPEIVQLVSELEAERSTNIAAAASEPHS
Chain of UniProt P85037 (P85037 whole entry, looked up): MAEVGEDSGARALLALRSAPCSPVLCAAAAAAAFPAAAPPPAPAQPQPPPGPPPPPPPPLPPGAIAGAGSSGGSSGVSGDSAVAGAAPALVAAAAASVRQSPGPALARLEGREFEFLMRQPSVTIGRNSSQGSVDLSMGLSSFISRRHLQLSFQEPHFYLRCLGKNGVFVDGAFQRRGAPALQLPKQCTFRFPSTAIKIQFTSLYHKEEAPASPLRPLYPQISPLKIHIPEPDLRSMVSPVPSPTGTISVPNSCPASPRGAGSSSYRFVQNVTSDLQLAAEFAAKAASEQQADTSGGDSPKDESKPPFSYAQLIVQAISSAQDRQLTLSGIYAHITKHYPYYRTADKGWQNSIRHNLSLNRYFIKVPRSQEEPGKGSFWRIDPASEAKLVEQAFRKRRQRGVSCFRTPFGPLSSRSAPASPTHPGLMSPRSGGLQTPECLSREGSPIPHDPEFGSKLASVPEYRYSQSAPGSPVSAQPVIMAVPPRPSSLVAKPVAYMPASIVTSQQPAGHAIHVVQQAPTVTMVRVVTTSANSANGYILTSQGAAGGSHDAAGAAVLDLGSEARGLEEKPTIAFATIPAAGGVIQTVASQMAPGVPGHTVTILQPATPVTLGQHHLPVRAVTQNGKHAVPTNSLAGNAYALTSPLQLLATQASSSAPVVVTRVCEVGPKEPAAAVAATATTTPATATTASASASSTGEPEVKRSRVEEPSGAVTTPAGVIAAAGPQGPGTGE
Chain of UniProt Q86VQ1 (Q86VQ1 whole entry, looked up): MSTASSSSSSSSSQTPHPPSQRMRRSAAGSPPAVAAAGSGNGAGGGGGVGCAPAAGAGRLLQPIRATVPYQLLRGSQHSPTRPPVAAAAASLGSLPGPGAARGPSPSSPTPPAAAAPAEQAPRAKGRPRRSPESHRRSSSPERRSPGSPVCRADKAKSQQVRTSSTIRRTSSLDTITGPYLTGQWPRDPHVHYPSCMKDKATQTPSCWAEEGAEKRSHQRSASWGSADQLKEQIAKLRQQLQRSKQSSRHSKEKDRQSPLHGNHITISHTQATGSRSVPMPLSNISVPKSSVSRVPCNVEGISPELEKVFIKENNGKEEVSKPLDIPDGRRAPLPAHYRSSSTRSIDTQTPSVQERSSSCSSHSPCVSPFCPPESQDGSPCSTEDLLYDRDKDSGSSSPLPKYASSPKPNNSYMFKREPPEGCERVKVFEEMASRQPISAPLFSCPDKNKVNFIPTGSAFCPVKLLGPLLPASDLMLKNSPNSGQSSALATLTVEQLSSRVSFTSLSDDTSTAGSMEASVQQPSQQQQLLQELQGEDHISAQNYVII
Chain of UniProt Q53GQ0 (Q53GQ0 whole entry, looked up): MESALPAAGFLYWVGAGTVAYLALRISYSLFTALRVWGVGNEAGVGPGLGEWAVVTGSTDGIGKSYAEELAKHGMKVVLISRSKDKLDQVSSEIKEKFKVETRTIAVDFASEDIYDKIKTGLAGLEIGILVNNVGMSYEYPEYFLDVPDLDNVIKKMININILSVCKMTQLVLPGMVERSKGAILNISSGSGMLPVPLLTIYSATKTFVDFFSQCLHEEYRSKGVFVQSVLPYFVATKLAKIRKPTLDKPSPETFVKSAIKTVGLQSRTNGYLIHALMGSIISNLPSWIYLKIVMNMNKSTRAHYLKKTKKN
Chain of UniProt Q9NRD1 (Q9NRD1 whole entry, looked up): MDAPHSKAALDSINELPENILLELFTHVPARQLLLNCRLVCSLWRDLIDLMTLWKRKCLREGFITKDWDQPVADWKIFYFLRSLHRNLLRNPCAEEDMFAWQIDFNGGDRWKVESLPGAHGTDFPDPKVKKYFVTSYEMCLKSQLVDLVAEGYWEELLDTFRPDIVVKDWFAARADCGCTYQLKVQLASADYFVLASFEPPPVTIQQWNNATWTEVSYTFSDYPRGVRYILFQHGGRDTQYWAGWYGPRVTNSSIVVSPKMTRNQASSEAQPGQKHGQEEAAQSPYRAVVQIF

Row | Target | log2 fold change [1] | log2 fold change (filanesib) | log2 fold change (zotarolimus) | log2 fold change (idasanutlin) | log2 fold change (alisertib) | log2 fold change [2] | log2 fold change (gefitinib) | log2 fold change [3] | log2 fold change (lapatinib) | log2 fold change (pictilisib) | log2 fold change [4] | log2 fold change (crizotinib) | log2 fold change [5] | log2 fold change [6] | log2 fold change (duvelisib) | log2 fold change (gandotinib) | log2 fold change (tozasertib) | log2 fold change [7] | log2 fold change (doramapimod) | log2 fold change (ispinesib)
1 | FBXO6 (UniProt Q9NRD1) | -0.016 | 0.008 | 0.044 | -0.17 | -0.043 | 0.022 | 0.059 | 0.038 | 0.026 | -0.091 | 0.035 | 0.475 (active) | 0.052 | -0.082 | 0.04 | 0.088 | 0.036 | 0.036 | -0.049 | 0.39 (active)
2 | HDDC2 (UniProt Q7Z4H3) | -0.098 | -0.037 | 0.049 | -0.068 | 0.04 | -0.05 | -0.022 | 0.068 | 0.037 | 0.064 | 0.044 | -0.058 | 0.106 | -0.103 | 0.04 | 0.032 | 0.026 | 0.024 | 0.031 | 0.228
3 | FECH isoform 2 (UniProt P22830) | 0.159 | -0.188 | 0.082 | -0.127 | -0.185 | 0.363 | 0.153 | 0.062 | 0.269 | 0.396 | 0.527 | 0.021 | 0.161 | -0.12 | 0.263 | 0.178 | 0.162 | 0.029 | 0.071 | -0.37
4 | GALNT11 (UniProt Q8NCW6) | -0.012 | -0.028 | -0.019 | -0.042 | 0 | 0.052 | 0.013 | 0.062 | -0.011 | 0.026 | 0.039 | 0.04 | 0.112 | 0.018 | 0.039 | 0.045 | 0.027 | -0.061 | 0.045 | -0.163
5 | H1FX (UniProt Q92522) | -0.116 | 0.112 | 0.049 | 0.161 | -0.147 | 0.033 | -0.044 | -0.24 | 0.133 | -0.134 | -0.175 | 0.091 | -0.524 | 0.432 | -0.143 | 0.13 | 0.029 | 0.021 | 0.188 | -0.016
6 | FOXK1 (UniProt P85037) | -0.002 | 0.361 | 1 (active) | -0.123 | -0.038 | 0.526 | 0.516 | 0.774 | 0.085 | 0.584 | -1.1 (active) | 0.336 | 0.897 | -0.482 | 0.582 | -1.34 (active) | 0.127 | -0.148 | -0.126 | 0.373
7 | HMG20A (UniProt Q9NP66) | -0.045 | 0.05 | 0.078 | -0.21 | -0.016 | 0.147 | 0.065 | -0.021 | -0.088 | 0.145 | -0.042 | 0.07 | -0.018 | -0.199 | 0 | 0.104 | -0.035 | -0.087 | 0.071 | 0.352
8 | GLS isoform 3 (UniProt O94925) | -0.021 | -0.029 | 0.008 | -0.26 | -0.003 | 0.216 | 0.041 | 0.031 | 0 | 0.078 | 0.038 | 0.021 | 0.256 | -0.007 | 0.077 | -0.264 | 0.014 | 0.064 | 0.023 | 0.219
9 | HSD17B12 (UniProt Q53GQ0) | 0.069 | -0.013 | 0.03 | -0.169 | 0.003 | 0.135 | 0.103 | 0.045 | 0.369 (active) | 0.102 | 0.046 | 0.191 | 0.012 | -0.061 | 0.063 | 0.371 (active) | -0.018 | 0.055 | -0.009 | 0.243
10 | H2AFX (UniProt P16104) | -0.06 | 0.393 | -0.3 | 0.484 | -0.007 | -0.136 | 0.049 | -0.361 | 0.054 | -0.215 | -0.09 | -0.096 | -0.39 | 0.479 | -0.128 | 0.087 | 0.073 | -0.078 | 0.348 | -0.222
11 | GALNT2 (UniProt Q10471) | 0.018 | -0.025 | 0.043 | -0.065 | -0.03 | -0.042 | 0.059 | -0.012 | 0.036 | -0.01 | 0.056 | -0.005 | 0.093 | -0.015 | 0.05 | -0.024 | -0.065 | 0.022 | -0.001 | 0.034
12 | GLCCI1 (UniProt Q86VQ1) | 0.009 | 0.052 | 0.067 | 0.11 | -0.025 | -0.096 | 0.109 | 0.083 | -0.02 | -0.039 | -0.008 | 0.045 | 0.024 | 0.026 | 0.023 | 0.079 | 0.009 | 0.044 | -0.032 | 0.239
13 | GTF2E1 (UniProt P29083) | 0.042 | 0.01 | 0.004 | -0.032 | -0.026 | 0.06 | 0.013 | 0.012 | -0.037 | -0.002 | 0.008 | 0.02 | 0.118 | -0.088 | 0.035 | -0.011 | 0.046 | 0.059 | -0.03 | -0.028
14 | GNS (UniProt P15586) | -0.014 | -0.041 | -0.05 | -0.002 | -0.034 | -0.011 | 0.017 | 0.039 | -0.024 | 0.014 | 0.001 | -0.115 | 0.046 | -0.032 | 0.016 | 0.061 | 0.014 | -0.028 | 0.016 | -0.021
15 | GLYR1 (UniProt Q49A26) | -0.024 | 0.125 | -0.04 | 0 | 0.071 | -0.092 | 0.113 | -0.07 | 0.169 | -0.228 | 0.033 | 0.008 | -0.125 | 0.075 | -0.179 | 0.016 | -0.18 | -0.06 | 0.117 | -0.132
16 | GYG1 (UniProt P46976) | 0.08 | 0.124 | 0.036 | 0.15 | -0.133 | -0.163 | -0.028 | -0.195 | 0.051 | 0.376 (active) | -0.223 | -0.037 | -0.15 | 0.018 | -0.057 | -0.12 | 0.072 | 0.09 | 0.072 | -0.12
